# Screening results: PubChem, University of Kansas High Throughput Screening Laboratory
# mHTT-CaM PPI inh = disrupts binding of mutant huntingtin to calmodulin; AlphaScreen His-mHTT/GST-CaM binding, luminescence; actives 3.6% (n = 190,000); AID 1671202; P42858; inhibition, % at 15 µM;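 also: 0% = both proteins with DMSO and 100% = one protein alone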
# Pf apPOL block = Pf-apPOL DNA polymerase inhibition; Recombinant Pf-apPOL, molecular beacon fluorescence, 1.5 h; inhibition, % at 10 µM; actives 0.25% (n = 210,000)
# The depositor's hits bear a star; / = no result shown; ! = not confirmed by another sample. This is one part of a sample in which hits are shown more often than they occur. Rule as the data show it: active = inhibition above about 50%; inactive = the rest.
SMILES,mHTT-CaM PPI inh,Pf apPOL block
CNc1nccc(N2CCC(CC(=O)NCc3ccc(OC)c(OC)c3)CC2)n1,17,-2
COc1ccc(N=c2scc(-c3ccc4c(c3)OCCO4)n2CCO)cc1,53*,-2
O=C(NCCN1CCCCC1)C1Cc2cc(C(F)(F)F)ccc2N2CCOCC12 (stereo not given),31,-4
COc1ccc(-c2c(C)oc3cc(O)ccc3c2=O)cc1OC,3,-5
C[C@@H](c1ccccc1)N1C[C@@H](COCc2ccccc2)Oc2cc(N3CCC[C@H]3C(N)=O)ccc2S1(=O)=O,16,-5
Cc1ccc(C(NC(=O)Cc2cc3ccccc3[nH]2)C(=O)Nc2ccc3c(c2)OCCO3)cc1 (stereo not given),53*,-5
COc1cccc(CNC(=O)c2cc3c(n2C)CCN(Cc2cccc(OC)c2)C3)c1,59*,-4
COc1ccc(C2=NN3C(=O)CC(=O)N=C3S2)cc1,4,-6
CCNC(=O)c1ccc(-n2nc(C)cc2C)nc1,-4,0
O=S(=O)(c1ccccc1)N1N=C(c2ccccc2)CC1c1ccccc1Cl (stereo not given),2,1
Cc1ccccc1S(=O)(=O)N1CCCC(C)(C(=O)NCc2ccccc2)C1 (stereo not given),-12,-4
O=C1CCCC2=C1C(c1ccc([N+](=O)[O-])cc1)C1C(=O)c3ccccc3C1=N2 (stereo not given),26,17
Cn1ccc(-c2ccccc2)n1,-8,-4
COc1ccc(NC(=O)C2CC(=O)NC(=Nc3ccc(C)c(C)c3)S2)cc1 (stereo not given),2,-6
COc1cc(/C=C2\C(=O)ON=C2C)cc(Cl)c1OCc1cccc(F)c1,86*,0
O=C1CC(c2cccc([N+](=O)[O-])c2)Sc2nc(C34CC5CC(CC(C5)C3)C4)nn21 (stereo not given),3,-6
CCC(C)NC(=O)CSc1nc2n[nH]c(C)c2c(=N)n1-c1ccc(C)cc1 (stereo not given),54*,2
O=C(NC(c1ccccc1)c1ccccc1)c1c(F)c(F)c(F)c(F)c1F,-12,-3
O=C1N=C(c2ccccc2)S/C1=C\c1cccs1,62*,-11
COc1ccc(C2=NOC(C(=O)N3CCC(C)CC3)C2)cc1 (stereo not given),-3,-4
Cc1nc2ccccc2nc(C)c1=NOCc1cccc(C(F)(F)F)c1,2,3
CCN(CC)c1nc(=O)c2cc(NC(=O)C3CCC3)ccc2s1,6,-1
COc1ccc(-c2csc(=Nc3ccccc3)n2CCO)cc1F,53*,-3
COc1cccc(N(C(C)=O)C2=C(N3CCCC3)C(=O)c3ccccc3C2=O)c1,99*,-12
CCSc1ccccc1C(=O)Oc1coc(CSc2nccn2C)cc1=O,3,0
SMILES,mHTT-CaM PPI inh,Pf apPOL block
Cc1ccccc1NC(=O)/C(=C1\Nc2ccc([N+](=O)[O-])cc2N1)[N+](=O)[O-],7,-2
Cc1ccc2nc(NC(=O)CSc3ccc(NC(=O)C4CC4)nn3)sc2c1,-6,5
CC(C)n1c(CC2CCN(C(=O)c3cc(-c4ccccc4)n[nH]3)C2)nc2cccnc21 (stereo not given),59*,5
CC(Oc1ccccc1)C(=O)N1CCc2c(c(C(=O)NCc3ccccc3)nn2C)C1 (stereo not given),55*,-7
COc1ccc2oc(=Nc3ccc(C(F)(F)F)cc3)c(C(N)=O)cc2c1,-7,0
Cc1ccc(C(=O)c2ccccc2)cc1[N+](=O)[O-],-5,-9
COc1ccc(C(CCN2CCCCC2)c2c(OC)cc(OC)c3c(-c4ccccc4)cc(=O)oc23)cc1 (stereo not given),99*,-8
N#CC(C#N)=C(SCc1c(F)cccc1Cl)SCc1c(F)cccc1Cl,/,72*!
COCC(C)NC(=O)c1ccc([N+](=O)[O-])cc1Cl (stereo not given),1,109*
COc1cc(C)c(C(C)C)cc1S(=O)(=O)NCc1ccc2c(c1)OCO2,1,3
COc1ccc(C(=O)N2CCC(C(=O)Nc3cccc(Cl)c3C)CC2)cc1,4,-6
CC1CCC(C(C)C)C(OCC(O)CN2CCN(Cc3ccccc3)CC2)C1 (stereo not given),21,0
O=c1c(Oc2ccccc2Br)coc2c3c(ccc12)OCN(C1CCS(=O)(=O)C1)C3 (stereo not given),1,-12
NC(=O)c1ccccc1NC(=O)c1ccc([N+](=O)[O-])cc1,-5,0
Cc1cccc(N=Cc2cc3c(cc2[N+](=O)[O-])OCO3)c1C,89*,0
O=C(c1ccccc1C(F)(F)F)N1CC(c2nc(-c3ncccn3)no2)C1,-23,-4
CCCNC1=C(N(C(C)=O)c2cccc(F)c2)C(=O)c2ccccc2C1=O,27,-15
NC(=O)c1ccc(NC(=O)C2CC(=O)N(CCc3c[nH]c4ccc(Cl)cc34)C2)cc1 (stereo not given),100*,1
COc1nn(C)cc1C(=O)Nc1nnc(COc2ccccc2)o1,66*,-7
Cc1cc(C2C3=C(CC(C)(C)CC3=O)N=C3c4ccccc4C(=O)C32)cc(C)c1O (stereo not given),38,0
CC(C)NC(=O)C1CCN(c2nc3cc(Cl)ccc3s2)CC1,-3,-12
Cc1cc(NC(=O)c2cccc([N+](=O)[O-])c2)no1,-6,-3
COc1ccc(-n2c(O)c(C=Nc3ccc(Br)cc3)c3ccccc3c2=O)cc1,-2,-3
CCOc1ccc(/C=C2/C(=O)ON=C2C)cc1Br,48,0
COc1cc(C(CCN2CCCC2)c2c(OC)cc(OC)c3c(-c4ccccc4)cc(=O)oc23)cc(OC)c1OC (stereo not given),58*,-20
